Activity calls are given as the source filed them.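 How the source made its calls: active means compounds whose dose series gives a full or clear partial fitted curve of increased nuclear translocation; inconclusive means weak partial curve or effect only at the top dose; inactive means no dose-dependent translocation response.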
molecular target: Glucocorticoid receptor (Homo sapiens) (UniProt P04150); assay: GR-GFP Redistribution (AID 450); settings: U2OS GR-GFP nuclear translocation, laser cytometry, 2 h
From the text: NIH Molecular Libraries Screening Centers Network [MLSCN]
NIH Chemical Genomics Center [NCGC]
The glucocorticoid receptor (GR) Redistribution assay (BioImage) enables the visualization of GR cytoplasmic to nuclear translocation by the use of a GR-GFP fusion. GR is normally cytosolic, however ligands such as dexamethasone, cause nuclear translocation where the protein binds to response elements and interacts with various co-factors to modulate transcription. Because both functional agonists and antagonists can induce nuclear translocation, this assay can detect ligands regardless of their effects on gene expression. GR-GFP expressing U20S cells were used here. Dexamethasone was the positive control for translocation and data normalization. Detection of nuclear translocation was performed in 1536-well plates using the Acumen laser scanning plate cytometer (TTP LabTech). Validation of this assay and a detailed protocol have been described.
NCGC Assay Protocol Summary:
GR-GFP U2OS cells were maintained in DMEM with Glutamax and high glucose, 1% v/v penicillin-streptomycin, and 0.5 mg/mL Geneticin. For cell culture, 10% […] fetal bovine serum (FBS) was used (Invitrogen #26140-079). For cell plating 10% dextran, charcoal-stripped FBS (Hyclone SH30068.03) was used. U2OS cells were trypsin treated, suspended in medium, and passed through a 40 um basket filter. The cells were seeded at 600 cells/5 uL/well into clear-bottom black sided 1536-well plates and incubated for approximately 20 hrs, 37degC, 5%, CO2 in a tissue culture incubator. Twenty-three nL of compound was delivered by pin tool and the plates were incubated as above for 2 hrs. The compounds were tested as a 7-point titration ranging from 46 uM to 0.6 nM. The cells were fixed using the Kalypsys Washer/Dispenser station. The fixing protocol involved aspiration of the cell media, addition of 6 uL/well of PBS, aspiration of PBS, addition of 5uL/well of 100% methanol, aspiration of methanol, and addition of 3 uL/well PBS with 1.5 uM propidium iodide (PI). The plates were read by the Acumen Explorer using a 1 x 8 um scan of the whole well area. PI fluorescence triggered the collection of PI and GFP signals. A nuclei population was defined by a 10 to 100 um width and depth filter that eliminated small and large fluorescent particles. Two subpopulations of nuclei were then defined by peak intensity of GFP fluorescence to obtain translocated and untranslocated objects. The number of translocated objects was used for data normalization.
Keywords: NIH Roadmap, MLSCN, MLI, MLSMR, sOGT, qHTS, NCGC
Potency means the concentration at half of the fitted maximal effect.

Glucocorticoid receptor (Homo sapiens), sequence (P04150 whole entry, looked up): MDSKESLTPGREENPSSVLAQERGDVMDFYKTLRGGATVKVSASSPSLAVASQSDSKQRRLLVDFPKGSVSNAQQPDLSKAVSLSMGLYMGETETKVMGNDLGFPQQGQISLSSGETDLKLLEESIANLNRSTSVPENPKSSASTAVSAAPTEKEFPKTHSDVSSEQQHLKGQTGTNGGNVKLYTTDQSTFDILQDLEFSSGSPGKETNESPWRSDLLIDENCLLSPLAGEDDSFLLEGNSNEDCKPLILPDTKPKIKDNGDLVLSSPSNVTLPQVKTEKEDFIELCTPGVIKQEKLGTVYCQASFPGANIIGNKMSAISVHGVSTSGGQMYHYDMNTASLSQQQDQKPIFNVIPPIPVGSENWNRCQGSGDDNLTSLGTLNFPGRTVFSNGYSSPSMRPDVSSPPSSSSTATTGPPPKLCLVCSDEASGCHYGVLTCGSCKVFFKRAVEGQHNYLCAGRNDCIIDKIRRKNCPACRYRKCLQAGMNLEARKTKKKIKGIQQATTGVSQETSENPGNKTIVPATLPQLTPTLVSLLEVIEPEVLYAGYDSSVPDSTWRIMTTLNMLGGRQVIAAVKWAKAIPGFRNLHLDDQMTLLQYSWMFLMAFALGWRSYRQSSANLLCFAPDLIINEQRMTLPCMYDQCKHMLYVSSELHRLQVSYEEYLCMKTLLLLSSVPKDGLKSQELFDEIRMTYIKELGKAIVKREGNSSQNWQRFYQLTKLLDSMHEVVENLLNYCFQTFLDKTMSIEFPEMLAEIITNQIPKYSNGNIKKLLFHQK

SMILES | Potency
COc1ccc(-n2c(=O)c(-c3cc(F)cc(F)c3)nc3cnc(N(C)C)nc32)cc1 | > 9.22 µM (inactive)
CS(=O)(=O)Nc1cccc(-c2cncnc2NCc2cccs2)c1 | > 46 µM (inactive)
COc1ccc(-n2c(=O)cnc3cnc(N(C)C)nc32)cc1 | > 9.22 µM (inactive)
COc1ccc(CNc2cc(-c3ccccc3Cl)ncn2)c(OC)c1 | > 46 µM (inactive)
Cn1c(=O)c(-c2cccs2)nc2cnc(N3CCOCC3)nc21 | > 9.22 µM (inactive)
CN1CCN(c2nc(-c3cccc(C#N)c3)nc3ccccc23)CC1 | > 46 µM (inactive)
O=c1c(-c2ccc(F)cc2)nc2cnc(Oc3cccc(Cl)c3)nc2n1C1CC1 | > 9.22 µM (inactive)
Cc1nc2cnc(N3CCNCC3)nc2n(CCc2ccccc2)c1=O | > 9.22 µM (inactive)
COc1ccccc1-c1cc(NCc2cccnc2)ncn1 | > 46 µM (inactive)
Clc1ccccc1-c1nc(N2CCNCC2)c2ccccc2n1 | > 46 µM (inactive)
O=c1cnc2cnc(Oc3cccc(Cl)c3)nc2n1C[C@H]1CCCO1 | > 9.22 µM (inactive)
CN(C)c1ncc2ncc(=O)n(C[C@H]3CCCO3)c2n1 | > 9.22 µM (inactive)
Cc1ccccc1-c1nc(N2CCN(C)CC2)c2ccccc2n1 | > 46 µM (inactive)
N#Cc1cccc(-c2cc(NCc3ccccc3)ncn2)c1 | > 46 µM (inactive)
CS(=O)(=O)Nc1cccc(-c2ccc3ncnc(NCCN4CCOCC4)c3c2)c1 | > 46 µM (inactive)
Cc1cnc(CNc2ccnc(-c3ccccc3CN(C)C)n2)cn1 | > 46 µM (inactive)
COc1cccc(Cn2c(=O)c(-c3cc(F)cc(F)c3)nc3cnc(N4CCN(C)CC4)nc32)c1 | > 9.22 µM (inactive)
CCNc1ncc2nc(-c3ccc(Cl)cc3)c(=O)n(C[C@H]3CCCO3)c2n1 | > 9.22 µM (inactive)
COCCn1c(=O)c(-c2ccc(Cl)cc2)nc2cnc(Oc3cccc(Cl)c3)nc21 | > 9.22 µM (inactive)
c1cncc(CNc2ccnc(-c3ccc4c(c3)OCO4)n2)c1 | > 46 µM (inactive)

SMILES | Potency
COCCNc1ncnc2ccc(-c3cccnc3)cc12 | > 46 µM (inactive)
CCNc1ncc2nc(-c3cn(C)c4ccccc34)c(=O)n(-c3ccccc3)c2n1 | > 9.22 µM (inactive)
O=c1c(-c2cccs2)nc2cnc(N3CCNCC3)nc2n1CCc1ccccc1 | > 9.22 µM (inactive)
CNc1nc(-c2ccccc2Cl)nc2ccccc12 | > 46 µM (inactive)
CCNc1ncc2nc(-c3cc(F)cc(F)c3)c(=O)n(C[C@H]3CCCO3)c2n1 | > 9.22 µM (inactive)
CN(Cc1ccco1)c1ncncc1-c1cccc(C#N)c1 | > 46 µM (inactive)
CN1CCN(c2ncc3nc(-c4cccc(C#N)c4)c(=O)n(Cc4ccc(F)cc4)c3n2)CC1 | > 9.22 µM (inactive)
Clc1ccccc1-c1ccc2ncnc(NCc3cccnc3)c2c1 | > 46 µM (inactive)
CN(C)c1ncc2ncc(=O)n(CCC#N)c2n1 | > 9.22 µM (inactive)
CNc1ncnc2ccc(-c3ccccc3CN(C)C)cc12 | > 46 µM (inactive)
COc1ccc(Oc2ncc3ncc(=O)n(C)c3n2)cc1 | > 9.22 µM (inactive)
COc1ccc(-n2c(=O)c(-c3cccs3)nc3cnc(N(C)C)nc32)cc1 | > 9.22 µM (inactive)
COc1cccc(-c2ccc3ncnc(NC4CCNCC4)c3c2)c1 | > 46 µM (inactive)
c1csc(CNc2ncnc3ccc(-c4ccoc4)cc23)c1 | > 46 µM (inactive)
CN(C)c1ncc2nc(-c3ccc(F)cc3)c(=O)n(C)c2n1 | > 9.22 µM (inactive)
Cc1nc2cnc(N3CCOCC3)nc2n(CCC#N)c1=O | > 9.22 µM (inactive)
COCCn1c(=O)c(C)nc2cnc(N3CCN(C)CC3)nc21 | > 9.22 µM (inactive)
CN(Cc1ccco1)c1ncncc1-c1ccccc1Cl | > 46 µM (inactive)
Cc1ccccc1-c1cc(N(C)C)ncn1 | > 46 µM (inactive)
CN(C)c1ncc2nc(-c3cccc(C#N)c3)c(=O)n(CCC#N)c2n1 | > 9.22 µM (inactive)
